PubChem BioAssay AID2289 (National Center for Advancing Translational Sciences (NCATS), 2010)
About 3,300 (0.97%) of roughly 340,000 compounds were called active. Another 9% or so got no clear call; they are omitted. Calls follow the shape of the dose curve; as a rule, active = well fitted inhibition curve with a large enough effect; inconclusive = small, poorly fitted or top-dose-only effect, or effect the other way; inactive = flat fitted curve, though single readings scatter. This is one part of the list.

Experiment: qHTS Assay for Modulators of miRNAs and/or Inhibitors of miR-21; also: nearly all actives have a fitted effect of over 55% in size
Details: HeLa miR-21-FLuc reporter, luciferase luminescence, 48 h; actives lower the signal
Procedure, shortened: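 Compounds were titrated across several concentrations (up to approximately 40 uM) and incubated 48 hours with HeLa miR-21-FLuc reporter cells (miR-21 target sequence downstream of FLuc, endogenous miR-21). Readout was firefly luciferase luminescence after lytic detection reagent.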
Potency is read from the fitted curve at half-maximal effect.

| Compound | Potency |
| --- | --- |
| COc1ccccc1Nc1nc(N)nc(CSC(=S)N2CCCCC2)n1 | 14.7 µM (active) |
| C=CCN(C(=O)c1oc2c(Cl)cc(C)cc2c1C)C1CCS(=O)(=O)C1 (stereo not given) | 10.4 µM (active) |
| COc1cc(SC)ccc1C(=O)Nc1ccc2c(c1)CCC2 | 1.31 µM (active) |
| COCCn1c(SCc2nc3ccccc3s2)nc2ccccc21 | 8.26 µM (active) |
| Cn1c(SCc2c(F)cccc2Cl)nnc1-c1cnccn1 | 4.14 µM (active) |
| Nc1ccc(Oc2cc(N)cc(Oc3ccccc3)c2)cc1 | 8.26 µM (active) |
| COc1cc(OC)cc(C(=O)O/N=C(\N)c2ccccn2)c1 | 1.65 µM (active) |
| CC(C)(C)C(=O)c1cnc(Nc2ccccc2)s1 | 2.33 µM (active) |
| CCc1cccc(C)c1NC(=O)Cn1nc(C)n2cccc2c1=O | 4.65 µM (active) |
| COc1ccc(/C=C/C(=O)N(C)C2CCCCC2)cc1Br | 9.27 µM (active) |
| CCOc1ccc(NC(=O)c2csc3c2CCCC3)cc1 | 2.07 µM (active) |
| Cc1c(/C(O)=C2/C(=O)C(=O)N(Cc3cccnc3)C2c2cccs2)cnn1-c1ccccc1 (stereo not given) | 5.21 µM (active) |
| N#Cc1ccccc1CSc1nc2ccsc2c(=O)n1Cc1ccccn1 | 16.5 µM (active) |
| Cc1ccn2c(Nc3ccc4c(c3)OCCO4)c(-c3ccc(Cl)s3)nc2c1 | 13.1 µM (active) |
| COc1ccc2cc3cc(C(=O)N4CCCCCC4)oc3nc2c1 | 0.414 µM (active) |
| c1ccc(-c2ccc(-c3ccccn3)s2)nc1 | 0.736 µM (active) |
| CCCSc1nc(N)nc(-c2cccs2)c1C#N | 13.1 µM (active) |
| Cc1ccc(S(=O)(=O)Oc2cccc(/C=N/Nc3ccc(C(=O)O)cc3)c2)cc1 | 13.1 µM (active) |
| C/C(=N/Nc1ccccc1C(=O)O)c1cccs1 | 14.7 µM (active) |
| O=C(CCc1ccccc1)Nc1cc2c(cc1Cl)OCCO2 | 2.61 µM (active) |
| CC1CCN(C(=O)Cn2nnc(-c3cccs3)n2)CC1 | 7.36 µM (active) |
| CN(C)c1ncnc2sc(-c3ccccc3)cc12 | 14.7 µM (active) |
| Cc1ccc(NC(=O)C2Cc3ccccc3O/C2=N\O)cc1C (stereo not given) | 14.7 µM (active) |
| Cc1ccc(C(=O)COC(=O)c2cccs2)cc1 | 3.29 µM (active) |
| Clc1ccc2nc(N3CCN(c4ccccc4)CC3)sc2c1 | 0.464 µM (active) |

| Compound | Potency |
| --- | --- |
| O=C(/C=C/c1cccc2ccccc12)N1CCOCC1 | 6.56 µM (active) |
| N/C(=N\OC(=O)COc1ccc(Br)cc1Cl)c1ccccn1 | 0.117 µM (active) |
| Cc1cc(C)cc(NC(=O)c2oc3ccc4c(c3c2C)C(=O)CC(C)(C)O4)c1 | 0.826 µM (active) |
| Nc1nc(N2CCN(C(=O)c3ccco3)CC2)nc2ccccc12 | 14.7 µM (active) |
| N#Cc1cc2cc3c(cc2nc1SCC(=O)N1CCOCC1)OCO3 | 0.656 µM (active) |
| COc1cccc(N2CCN(C(=O)c3ccc4nc(N5CCC(C)CC5)sc4c3)CC2)c1 | 1.47 µM (active) |
| CCCCNc1nc(N)nc(-c2cc(Cl)ccc2O)n1 | 0.927 µM (active) |
| CCSc1nc2c(cnn2-c2ccccc2)c(=O)n1N | 2.33 µM (active) |
| CCN1CCN(Cc2ccc(NC(=O)Nc3ccc(SC)cc3)cc2)CC1 | 14.7 µM (active) |
| Cc1cc(Cl)c2oc(C(=O)N3CCN(C(=O)c4ccco4)CC3)c(C)c2c1 | 14.7 µM (active) |
| O=C(O)c1ccc(N/N=C/c2ccnc3ccccc23)cc1 | 3.69 µM (active) |
| c1ccc(Nc2nnc(-c3cccnc3)s2)cc1 | 0.261 µM (active) |
| CCN(CC)c1nc(C)nc2c1cnn2CCc1ccccc1 | 5.85 µM (active) |
| O=C(NC(=S)Nc1ccc2c(c1)OCCO2)c1cccc(Br)c1 | 3.69 µM (active) |
| Clc1c(CSc2nc3ccccc3o2)nc2sccn12 | 1.12 µM (active) |
| Clc1ccccc1/C=C/c1nc(-c2cccnc2)no1 | 0.656 µM (active) |
| Oc1ccc(NC(=S)N=Nc2c(O)[nH]c3ccccc23)cc1 | 11.7 µM (active) |
| C/C(=N\NC(=O)c1ccccc1)c1ccc(N2CCCCC2)cc1 | 6.56 µM (active) |
| COc1ccc2c(c1)OC/C(=C/c1cccs1)C2=O | 5.85 µM (active) |
| Cn1cc([N+](=O)[O-])c(C(=O)Nc2ccc(-c3nc4ccccc4o3)cc2)n1 | 7.36 µM (active) |
| Cc1ccc(-n2ncc3c(NC4CCCCC4)ncnc32)cc1 | 0.521 µM (active) |
| O=C(COc1ccc(F)cc1)N1CCC(c2ccccc2)C1 (stereo not given) | 13.1 µM (active) |
| O=c1c2ccccc2nc(SCc2nc3ccccc3s2)n1CCCO | 11.7 µM (active) |
| Cc1cc(-c2ccc(Br)cc2)n[nH]1 | 13.1 µM (active) |
| COc1ccc(OCCN2C(=O)c3cccc(N)c3C2=O)cc1 | 14.7 µM (active) |

| Compound | Potency |
| --- | --- |
| N/C(Cc1cccs1)=N\OC(=O)COc1ccccc1Cl | 14.7 µM (active) |
| CCc1ccc(C(=O)NC(=S)Nc2ccc3c(c2)OCCO3)cc1 | 2.07 µM (active) |
| O=c1[nH]c(COc2ccc(Cl)cc2Br)nc2ccccc12 | 3.29 µM (active) |
| Brc1ccc(/C=N/Nc2ccc3ccccc3n2)cc1 | 2.61 µM (active) |
| CC(C)n1c(/C=C/c2ccccc2)nc2ccccc21 | 6.56 µM (active) |
| Cc1ccsc1C(=O)OCC(=O)N1CCc2ccccc2C1 | 3.29 µM (active) |
| CN(C(=O)c1cc(-c2ccccc2)on1)C1CCCCC1 | 2.07 µM (active) |
| CC(C)(C)CC(=O)Nc1nnc(-c2cccs2)s1 | 1.31 µM (active) |
| COC(=O)N/N=C\c1c(C)nn(-c2ccccc2)c1Cl | 7.36 µM (active) |
| Cc1cc(N)ccc1N=Nc1c(C)n(C)n(-c2ccccc2)c1=O | 14.7 µM (active) |
| Cc1ccccc1OCc1nc2ccccc2c(=O)n1/N=C/c1ccco1 | 10.4 µM (active) |
| Cc1ccc2cc(CCNC(=O)c3cccs3)c(=O)[nH]c2c1C | 2.93 µM (active) |
| Cc1nc2cc(NC(=O)C3COc4ccccc4O3)ccc2s1 (stereo not given) | 4.14 µM (active) |
| O=C(N/N=C/c1cccc(F)c1)NC1CCCCC1 | 16.5 µM (active) |
| Cc1ccc(OC(=O)c2cccc(S(=O)(=O)N(C)C)c2)c(-n2nc3ccccc3n2)c1 | 5.85 µM (active) |
| Cc1cc(C(=O)CSc2ccc(F)cc2)cc(C)c1O | 9.27 µM (active) |
| O=C(/C=C/Nc1ccccc1O)c1ccco1 | 18.5 µM (active) |
| COc1ccc(NC(=O)CSCc2ccccc2C)cc1 | 7.36 µM (active) |
| CC(C)(C)c1nnc(NC(=O)c2ccc3c(c2)OCO3)s1 | 1.47 µM (active) |
| CCSc1nnc2ccc(-c3ccc(OC)c(OC)c3)nn12 | 14.7 µM (active) |
| COc1ccc2cnn(-c3ccc(C)cc3)c(=O)c2c1OC | 6.56 µM (active) |
| CCn1c(C)cc(C=C2C(=O)c3ccccc3C2=O)c1C | 13.1 µM (active) |
| Oc1ccc(-c2csc(NCc3ccco3)n2)cc1 | 4.65 µM (active) |
| COc1cccc(C(=O)/C=C/Nc2ccc(NC(C)=O)cc2)c1 | 11.7 µM (active) |
| CC(NC(=O)c1cc(COc2ccccc2)on1)c1nccs1 (stereo not given) | 2.07 µM (active) |
